From PubChem BioAssay (NCATS)
Results filed as inconclusive are left out. Calls of active or inactive are those of the source. Calls come from the whole dose curve; as a rule, active = well fitted curve in the direction sought with a large enough effect; inconclusive = small, poorly fitted or top-dose-only effect, or another doubt; inactive = no such curve, though single readings can be large; an effect the other way counts as inactive or inconclusive.

system: not listed separately; assay: qHTS for Activators of Parkin Expression: LOPAC Validation Assay (NLuc Reporter) (AID 720572); settings: Parkin promoter NanoLuc reporter cells, luminescence; series mostly up to 46.1 µM; activation: at the top concentration
How it was run: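 NLuc signal, read 10 min after reagent and following a prior FLuc read, is normalized to DMSO (0) and positive controls (100%). Cells: neuronal Parkin-promoter coincidence reporter line; compounds tested 7-point, 24 h, 37 C, 5% CO2.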

Row | Compound | activation | Potency
1 | Cn1ncc(S(=O)(=O)Cc2ccccc2)c(Br)c1=O | -17.2% (inactive) | –
2 | CNC(=O)[C@H]1O[C@@H](n2cnc3c(NCc4ccc(N)cc4)ncnc32)[C@H](O)[C@@H]1O | -0.635% (inactive) | –
3 | CN1C2CCC1CC(OC(=O)C(O)c1ccccc1)C2 (stereo unspecified) | -1.49% (inactive) | –
4 | CCC1C(=O)OCC1Cc1cncn1C (stereo unspecified) | – | inactive
5 | O=C1O/C(=C/Br)CCC1c1cccc2ccccc12 (stereo unspecified) | -21.6% (inactive) | –
6 | Nc1nc(Cl)nc2c1ncn2[C@@H]1O[C@H](COP(=O)(O)OP(=O)(O)OP(=O)(O)O)[C@@H](O)[C@H]1O | 1.08% (inactive) | –
7 | CCCCCCCCc1ccc(-c2ccc(C(=O)O)cc2)cc1 | 14% (inactive) | –
8 | CSc1nc(N)c2ncn([C@@H]3O[C@H](COP(=O)(O)OP(=O)(O)OP(=O)(O)O)[C@@H](O)[C@H]3O)c2n1 | -4.99% (inactive) | –
9 | Cc1cc(NC2CCCCC2)nc(-n2nc(C)cc2C)n1 | -10.2% (inactive) | –
10 | C[N+](C)(CCCCCC[N+](C)(C)CCCN1C(=O)c2cccc3cccc(c23)C1=O)CCCN1C(=O)c2cccc3cccc(c23)C1=O | -6.15% (inactive) | –
11 | CC(N)C(=O)OC(C)(C)Cc1ccc(Cl)cc1 (stereo unspecified) | -3.62% (inactive) | –
12 | Cn1cc(C2=C(c3ccc(Cl)cc3Cl)C(=O)NC2=O)c2ccccc21 | 17.6% (inactive) | –
13 | O=C(c1ccc(Cl)cc1)N1CCN(c2ccc([N+](=O)[O-])c3ncccc23)CC1 | -6.97% (inactive) | –
14 | O=C(O)c1cc([N+](=O)[O-])ccc1NCCCc1ccccc1 | -1.21% (inactive) | –
15 | Cc1cc(NC(=O)Nc2ccc3c(ccn3C)c2)sn1 | 6.96% (inactive) | –
16 | CN1CCc2ccccc2Cc2[nH]c3ccccc3c2CC1 | 3.46% (inactive) | –

system: not listed separately; assay: qHTS for Activators of Parkin Expression: LOPAC Validation Assay (FLuc Reporter) (AID 720573; note: potency is the fitted concentration of half-maximal effect); settings: Cell line, PRKN promoter firefly luciferase reporter; series mostly up to 46.1 µM; activation: at the top concentration
How it was run: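 FLuc luminescence read-out from a neuronal line expressing a Parkin-promoter-driven coincidence reporter. Cells treated 24 h at 37 C, 5% CO2 with compounds at 7 concentrations; signal increase normalized to DMSO and positive control.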

Row | Compound | activation | Potency
17 | N[C@@H](CC(=O)O)C(=O)O | -11.1% (inactive) | –
18 | N=c1ccn2c(n1)O[C@H]1[C@H](O)[C@@H](CO)O[C@H]12 | -23.6% (inactive) | –
19 | CCCCCCCCCCCCCCCC(=O)OC(CC(=O)O)C[N+](C)(C)C (stereo unspecified) | -11.1% (inactive) | –
20 | NC(=O)C1=CN(C2OC(COP(=O)(O)OP(=O)(O)OC[C@H]3O[C@@H](n4cnc5c(N)ncnc54)[C@H](OP(=O)(O)O)[C@@H]3O)C(O)C2O)C=CC1 (stereo partly specified) | -7.54% (inactive) | –
21 | N#C/C(=C\c1c[nH]c2ccccc12)C(=O)c1ccc(O)c(O)c1 | 5.11% (inactive) | –
22 | Cc1ccc(S(=O)(=O)/C=C/C#N)cc1 | -49% (inactive) | –
23 | CCCC1(C)C(C#N)(C#N)C1(C#N)C#N | -49.1% (inactive) | –
24 | Cn1c(=O)c2[nH]c(-c3ccccc3)nc2n(C)c1=O | -5.42% (inactive) | –
25 | O=C(c1cc(O)c(O)c([N+](=O)[O-])c1)c1ccccc1F | -38.3% (inactive) | –
26 | CN(C)c1nc(N)c(C(=O)N=C(N)N)nc1Cl | -6.18% (inactive) | –
27 | O=C(O)CC1CCCc2ccccc2C1O (stereo unspecified) | 2.17% (inactive) | –
28 | C[C@@H](CN1CCC(Cc2ccccc2)CC1)[C@@H](O)c1ccc(O)cc1 | -11.8% (inactive) | –
29 | Ic1ccc(N2CCN(Cc3c[nH]c4ncccc34)CC2)cc1 | -19.8% (inactive) | –
30 | COc1ccccc1N1CCN(CCCCNS(=O)(=O)c2cccc3c(N(C)C)cccc23)CC1 | -14.4% (inactive) | –
31 | CC(=O)SCC[N+](C)(C)C | -2.4% (inactive) | –
32 | CN(C)C(N)=NCCC[C@H](N)C(=O)O | -2.51% (inactive) | –
33 | CCCCCCCCCCCCCCCC(=O)NCC(COP(=O)([O-])OCC[N+](C)(C)C)OCC (stereo unspecified) | 1.58% (inactive) | –
34 | CO/S(=N\S(=O)(=O)c1ccc(Cl)cc1)c1ccc([N+](=O)[O-])cc1 (stereo unspecified) | -2.27% (inactive) | –

Row | Compound | activation | Potency
35 | CC(C)NC[C@@H](O)c1ccc(O)c(O)c1 | 1.01% (inactive) | –
36 | Cn1ncc(S(=O)(=O)Cc2ccccc2)c(Br)c1=O | -47.2% (inactive) | –
37 | CNC(=O)[C@H]1O[C@@H](n2cnc3c(NCc4ccc(N)cc4)ncnc32)[C@H](O)[C@@H]1O | -6.99% (inactive) | –
38 | CN1C2CCC1CC(OC(=O)C(O)c1ccccc1)C2 (stereo unspecified) | -4.43% (inactive) | –
39 | CCC1C(=O)OCC1Cc1cncn1C (stereo unspecified) | – | inactive
40 | O=C1O/C(=C/Br)CCC1c1cccc2ccccc12 (stereo unspecified) | -49.1% (inactive) | –
41 | Nc1nc(Cl)nc2c1ncn2[C@@H]1O[C@H](COP(=O)(O)OP(=O)(O)OP(=O)(O)O)[C@@H](O)[C@H]1O | -11.1% (inactive) | –
42 | CCCCCCCCc1ccc(-c2ccc(C(=O)O)cc2)cc1 | 16% (inactive) | –
43 | CSc1nc(N)c2ncn([C@@H]3O[C@H](COP(=O)(O)OP(=O)(O)OP(=O)(O)O)[C@@H](O)[C@H]3O)c2n1 | -11.6% (inactive) | –
44 | Cc1cc(NC2CCCCC2)nc(-n2nc(C)cc2C)n1 | -11.2% (inactive) | –
45 | C[N+](C)(CCCCCC[N+](C)(C)CCCN1C(=O)c2cccc3cccc(c23)C1=O)CCCN1C(=O)c2cccc3cccc(c23)C1=O | -11.8% (inactive) | –
46 | CC(N)C(=O)OC(C)(C)Cc1ccc(Cl)cc1 (stereo unspecified) | -10.4% (inactive) | –
47 | Cn1cc(C2=C(c3ccc(Cl)cc3Cl)C(=O)NC2=O)c2ccccc21 | 0.993% (inactive) | –
48 | O=C(c1ccc(Cl)cc1)N1CCN(c2ccc([N+](=O)[O-])c3ncccc23)CC1 | -16.4% (inactive) | –
49 | O=C(O)c1cc([N+](=O)[O-])ccc1NCCCc1ccccc1 | 12.8% (inactive) | –
50 | Cc1cc(NC(=O)Nc2ccc3c(ccn3C)c2)sn1 | – | 5.8 µM (active)
51 | CN1CCc2ccccc2Cc2[nH]c3ccccc3c2CC1 | -1.42% (inactive) | –

target: Hexokinase-4 (Homo sapiens) + Glucokinase regulatory protein (Homo sapiens) (UniProt P35557+Q14397); assay: qHTS assay for inhibitors of recombinant human GCK-GKRP interaction: Diaphorase-coupled assay (AID 743205); settings: G6PDH/diaphorase resorufin fluorescence; series mostly up to 57.5 µM; activity change, positive = activation: at the top concentration
How it was run: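 Resorufin fluorescence (525/590 nm), read each minute over 30 min, reports GCK activity coupled via G6PDH and diaphorase. Reaction: 10 nM GST-GCK, 10 nM FLAG-GKRP, 5 mM glucose, 0.4 mM ATP, 0.15 mM NADP+, 0.1 mM resazurin.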

Chain of Hexokinase-4 (Homo sapiens) + Glucokinase regulatory protein (Homo sapiens) (P35557 whole entry, looked up): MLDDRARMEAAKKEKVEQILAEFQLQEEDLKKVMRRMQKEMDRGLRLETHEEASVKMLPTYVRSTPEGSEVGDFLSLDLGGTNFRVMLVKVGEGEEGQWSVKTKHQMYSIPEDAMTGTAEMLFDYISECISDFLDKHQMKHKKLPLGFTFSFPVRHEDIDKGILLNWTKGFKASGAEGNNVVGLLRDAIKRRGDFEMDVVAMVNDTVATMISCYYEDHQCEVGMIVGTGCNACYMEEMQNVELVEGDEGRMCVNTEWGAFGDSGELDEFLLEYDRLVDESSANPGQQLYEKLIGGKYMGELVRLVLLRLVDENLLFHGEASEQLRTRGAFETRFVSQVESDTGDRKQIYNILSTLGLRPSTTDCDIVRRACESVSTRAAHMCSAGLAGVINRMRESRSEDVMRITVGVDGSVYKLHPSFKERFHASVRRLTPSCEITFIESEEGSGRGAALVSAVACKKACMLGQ
Chain of Hexokinase-4 (Homo sapiens) + Glucokinase regulatory protein (Homo sapiens) (Q14397 whole entry, looked up): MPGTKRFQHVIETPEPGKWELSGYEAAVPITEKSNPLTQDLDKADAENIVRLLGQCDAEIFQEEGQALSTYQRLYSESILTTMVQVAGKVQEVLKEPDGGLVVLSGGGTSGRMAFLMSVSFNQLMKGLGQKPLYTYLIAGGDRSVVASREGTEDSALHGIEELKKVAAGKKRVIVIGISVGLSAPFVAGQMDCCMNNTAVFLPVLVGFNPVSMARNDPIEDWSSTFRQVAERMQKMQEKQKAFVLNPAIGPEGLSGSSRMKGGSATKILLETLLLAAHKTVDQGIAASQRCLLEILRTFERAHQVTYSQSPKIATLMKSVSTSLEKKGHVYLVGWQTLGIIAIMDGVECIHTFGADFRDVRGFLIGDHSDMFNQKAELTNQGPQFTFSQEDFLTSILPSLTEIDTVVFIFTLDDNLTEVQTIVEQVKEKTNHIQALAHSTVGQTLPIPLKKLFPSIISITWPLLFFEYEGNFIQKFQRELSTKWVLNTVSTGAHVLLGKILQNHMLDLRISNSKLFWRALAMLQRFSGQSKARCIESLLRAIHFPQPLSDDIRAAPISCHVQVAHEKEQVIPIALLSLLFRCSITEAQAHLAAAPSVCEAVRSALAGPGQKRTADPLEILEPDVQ

Row | Compound | activity change, positive = activation | outcome
52 | N[C@@H](CC(=O)O)C(=O)O | -1.21% (inactive) | –
53 | N=c1ccn2c(n1)O[C@H]1[C@H](O)[C@@H](CO)O[C@H]12 | -4.52% (inactive) | –
54 | CCCCCCCCCCCCCCCC(=O)OC(CC(=O)O)C[N+](C)(C)C (stereo unspecified) | -4.76% (inactive) | –
55 | NC(=O)C1=CN(C2OC(COP(=O)(O)OP(=O)(O)OC[C@H]3O[C@@H](n4cnc5c(N)ncnc54)[C@H](OP(=O)(O)O)[C@@H]3O)C(O)C2O)C=CC1 (stereo partly specified) | -18.6% (inactive) | –
56 | N#C/C(=C\c1c[nH]c2ccccc12)C(=O)c1ccc(O)c(O)c1 | -10.2% (inactive) | –
57 | Cc1ccc(S(=O)(=O)/C=C/C#N)cc1 | -4.5% (inactive) | –
58 | CCCC1(C)C(C#N)(C#N)C1(C#N)C#N | -2.75% (inactive) | –
59 | Cn1c(=O)c2[nH]c(-c3ccccc3)nc2n(C)c1=O | -1.01% (inactive) | –
60 | O=C(c1cc(O)c(O)c([N+](=O)[O-])c1)c1ccccc1F | 4.61% (inactive) | –
61 | CN(C)c1nc(N)c(C(=O)N=C(N)N)nc1Cl | 0.448% (inactive) | –
62 | O=C(O)CC1CCCc2ccccc2C1O (stereo unspecified) | 1.32% (inactive) | –
63 | C[C@@H](CN1CCC(Cc2ccccc2)CC1)[C@@H](O)c1ccc(O)cc1 | -1.24% (inactive) | –
64 | Ic1ccc(N2CCN(Cc3c[nH]c4ncccc34)CC2)cc1 | -4.61% (inactive) | –
65 | COc1ccccc1N1CCN(CCCCNS(=O)(=O)c2cccc3c(N(C)C)cccc23)CC1 | -23.8% (inactive) | –
66 | CC(=O)SCC[N+](C)(C)C | -0.543% (inactive) | –
67 | CN(C)C(N)=NCCC[C@H](N)C(=O)O | -3.54% (inactive) | –
68 | CCCCCCCCCCCCCCCC(=O)NCC(COP(=O)([O-])OCC[N+](C)(C)C)OCC (stereo unspecified) | 1.28% (inactive) | –
69 | CO/S(=N\S(=O)(=O)c1ccc(Cl)cc1)c1ccc([N+](=O)[O-])cc1 (stereo unspecified) | -4.37% (inactive) | –

Row | Compound | activity change, positive = activation | outcome
70 | CC(C)NC[C@@H](O)c1ccc(O)c(O)c1 | -28.7% (inactive) | –
71 | Cn1ncc(S(=O)(=O)Cc2ccccc2)c(Br)c1=O | 1.71% (inactive) | –
72 | CNC(=O)[C@H]1O[C@@H](n2cnc3c(NCc4ccc(N)cc4)ncnc32)[C@H](O)[C@@H]1O | -13.1% (inactive) | –
73 | CN1C2CCC1CC(OC(=O)C(O)c1ccccc1)C2 (stereo unspecified) | -0.791% (inactive) | –
74 | CCC1C(=O)OCC1Cc1cncn1C (stereo unspecified) | – | inactive
75 | O=C1O/C(=C/Br)CCC1c1cccc2ccccc12 (stereo unspecified) | -7.64% (inactive) | –
76 | Nc1nc(Cl)nc2c1ncn2[C@@H]1O[C@H](COP(=O)(O)OP(=O)(O)OP(=O)(O)O)[C@@H](O)[C@H]1O | -2.93% (inactive) | –
77 | CCCCCCCCc1ccc(-c2ccc(C(=O)O)cc2)cc1 | 1.28% (inactive) | –
78 | CSc1nc(N)c2ncn([C@@H]3O[C@H](COP(=O)(O)OP(=O)(O)OP(=O)(O)O)[C@@H](O)[C@H]3O)c2n1 | -0.804% (inactive) | –
79 | Cc1cc(NC2CCCCC2)nc(-n2nc(C)cc2C)n1 | -1.82% (inactive) | –
80 | C[N+](C)(CCCCCC[N+](C)(C)CCCN1C(=O)c2cccc3cccc(c23)C1=O)CCCN1C(=O)c2cccc3cccc(c23)C1=O | 4.33% (inactive) | –
81 | CC(N)C(=O)OC(C)(C)Cc1ccc(Cl)cc1 (stereo unspecified) | 1.31% (inactive) | –
82 | Cn1cc(C2=C(c3ccc(Cl)cc3Cl)C(=O)NC2=O)c2ccccc21 | -4.01% (inactive) | –
83 | O=C(c1ccc(Cl)cc1)N1CCN(c2ccc([N+](=O)[O-])c3ncccc23)CC1 | -26.2% (inactive) | –
84 | O=C(O)c1cc([N+](=O)[O-])ccc1NCCCc1ccccc1 | -5.19% (inactive) | –
85 | Cc1cc(NC(=O)Nc2ccc3c(ccn3C)c2)sn1 | -2.62% (inactive) | –
86 | CN1CCc2ccccc2Cc2[nH]c3ccccc3c2CC1 | -10.7% (inactive) | –
